In the library only some 10% were active in any assay of this set; here they are far more common.
HP1b binding inh – blocks HP1-beta chromodomain binding to methylated histone tails. P83916. AlphaScreen HP1-beta / biotin-H3K9me3 peptide binding. Potency, µM (doses to about 114 µM), most hits filed as inhibitors. 0.56% of 390,000 active. AID 540317; further: nearly all actives have a fitted effect of over 70% in size
Target sequence (P83916 whole entry, looked up): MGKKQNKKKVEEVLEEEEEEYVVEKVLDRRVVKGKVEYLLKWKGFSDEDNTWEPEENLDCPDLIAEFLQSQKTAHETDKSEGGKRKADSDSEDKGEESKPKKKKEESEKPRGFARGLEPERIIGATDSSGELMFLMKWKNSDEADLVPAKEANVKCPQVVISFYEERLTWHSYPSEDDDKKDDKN
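AlphaScreen: HP1-beta (50 nM) preformed 30 min with biotin-H3(1-18)K9me3 peptide (50 nM) in PBS pH 7.4, 0.01% Tween-20. Compound added for 30 min at RT, then streptavidin donor/nickel chelate acceptor beads (10 ug/mL) for 30 min.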
G9a block – G9a (human) methyltransferase inhibition | Q96KQ7 | G9a H3K9 monomethylation, AlphaScreen, 2 h | Potency, µM (highest dose often 102 µM), usual class: inhibitors | 8.8% of 350,000 active | AID 504332; further: nearly all actives have a fitted effect of over 75% in size
Target sequence (Q96KQ7 913-1193 limits assumed): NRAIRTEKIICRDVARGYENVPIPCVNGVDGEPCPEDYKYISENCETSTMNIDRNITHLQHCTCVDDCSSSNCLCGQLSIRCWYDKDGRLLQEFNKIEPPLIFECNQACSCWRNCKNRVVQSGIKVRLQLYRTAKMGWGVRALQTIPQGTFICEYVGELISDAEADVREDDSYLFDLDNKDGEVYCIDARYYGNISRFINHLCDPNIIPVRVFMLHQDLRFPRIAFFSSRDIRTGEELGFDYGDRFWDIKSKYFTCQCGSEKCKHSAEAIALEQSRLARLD
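Readings reflect AlphaScreen signal from monomethyl-H3K9 antibody detection. HMT at 20 nM; substrate b-H3K9 500 nM; cofactor SAM 20 uM; 2 h RT reaction; compounds tested as titrations in qHTS with 15 min preincubation.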
JMJD2A Tudor – blocks the human JMJD2A Tudor domain | Potency, µM (doses to about 114 µM), actives largely listed as inhibitors | AlphaScreen JMJD2A-Tudor / H3K4me3 peptide binding | 4.4% of 390,000 active; further: nearly all actives have a fitted effect of over 50% in size
L3MBTL1 inh – L3MBTL1 (human) inhibition | Q9Y468 | AlphaScreen L3MBTL1–H3K9me1 peptide binding | Potency, µM (series often up to 57.1 µM), hits mostly inhibitors | 0.66% of 230,000 active | AID 485360; further: nearly all actives have a fitted effect of over 60% in size
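Displacement of a biotinylated histone H3(1-15) peptide monomethylated at Lys9 (75 nM) from L3MBTL1 (50 nM) was measured by AlphaScreen after a 30 min room-temperature compound incubation; cefsulodin titration served as intraplate control.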
GLS inh – glutaminase GLS (human) inhibition; O94925; GLS enzymatic activity, qHTS titration; Potency, µM (doses to about 45.5 µM), usual class: inhibitors; 0.21% of 410,000 active; AID 624170
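Coupled fluorescence readout: glutamate oxidase/HRP/Amplex Red detect glutamate formed by hKGA from L-glutamine (1 mM solution added). Buffer 45 mM KH2PO4 pH 8.2, 0.02% Tween-20; reads at t0 and 30 min RT.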
BAZ2B inh – inhibitors of human BAZ2B bromodomain; AlphaScreen BAZ2B-H3K14Ac peptide displacement; Potency, µM (titrated, usually from 114 µM), usual class: inhibitors; 4.4% of 360,000 active; AID 504333; further: nearly all actives have a fitted effect of over 60% in size
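BAZ2B (50 nM) with biotin-H3(5-23)K14Ac peptide (50 nM) in PBS pH 7.4, 0.01% Tween-20, preformed 30 min, then compound 30 min at room temperature; top concentration 110uM. AlphaScreen streptavidin donor/nickel chelate acceptor beads (10 ug/mL final), 20 min dark, signal read.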
A number is an active result; . = inactive; ? = inconclusive; / = no result shown; ! = repeats disagree; [ ] = remark or other dose. The call rests on the fitted dose curve; in most records, active means well fitted curve in the direction sought with a large enough effect; inconclusive means small, poorly fitted or top-dose-only effect, or another doubt; inactive means no such curve, though single readings can be large; an effect the other way counts as inactive or inconclusive.

SMILES	HP1b binding inh	G9a block	JMJD2A Tudor	L3MBTL1 inh	GLS inh	BAZ2B inh
O=S(=O)(N/N=C\c1ccc(-c2ccccc2Cl)o1)c1ccccc1	?	7.94µM	.	.	.	?
COc1cccc(N2CC(C(=O)Nc3nnc(SCC(=O)c4ccccc4)s3)CC2=O)c1 (stereo not given)	.	.	.	.	.	.
CC(=O)c1ccc(NC(=O)C(C)N2CCN(C/C=C/c3ccccc3)CC2)cc1 (stereo not given)	.	.	.	.	.	?
CCn1ccc2cc(S(=O)(=O)N3CCC(C(=O)NCCc4ccccc4Cl)CC3)ccc21	.	.	.	/	.	.
Cc1ccc(NC(=O)CN(C)S(=O)(=O)c2ccc3c(c2)n(C)c(=O)c(=O)n3C)cc1F	.	.	.	/	.	.
CSc1nncc(/C(C)=N/O)n1	.	.	.	.	.	.
CC(C)c1ccc(CN(C(=O)C2COc3ccccc3O2)C2CCS(=O)(=O)C2)cc1 (stereo not given)	.	/	.	.	.	.
COc1ccc(Oc2cc(Cl)nc(N)n2)cc1	.	50µM	.	.	.	.
O=C(COc1ccc(Cl)cc1)Nc1nc(-c2ccncc2)cs1	?	7.9µM	.	/	.	.
COc1ccc(N2CCN(CC(=O)Nc3cc(C)cc(C)c3)CC2)cc1	.	79µM	?	.	.	?
Cc1ccc(S(=O)(=O)NNc2ccccc2)c(C)c1	.	1µM	5µM	.	.	56µM
N#Cc1nc(Cc2cccc3ccccc23)oc1N1CCN(c2ccccc2)CC1	?	22µM	?	/	.	?
Fc1ccccc1-c1nnc2ccc3ccccc3n12	.	.[0.501 µM]	.	.[2.29 µM]	?	.
Nc1nn(-c2ccccc2)nc1C(=O)OCc1ccccc1Br	.	.	.	/	.	.
CCCNC(=O)CN1C(=O)COc2ccc(S(=O)(=O)N3CC(C)CC(C)C3)cc21 (stereo not given)	.	32µM	.	/	.	.
CCN1CCN(C(=S)c2ccc(SC)cc2)CC1	?	40µM	.	/	.	.
Nc1nc2ncc(C(=O)c3cc(Cl)cc(Cl)c3O)cc2s1	?	50µM	?	.	.	.
[O-]C(=C(C(=S)Nc1cccc2ccccc12)[n+]1ccccc1)c1ccc2c(c1)OCCO2	?	/	?	/	.	/
CC(Sc1nnc2ccc3ccccc3n12)C(=O)Nc1ccc(Cl)cc1 (stereo not given)	.	?	?	/	.	.
CCN1CC(CN(C)Cc2nc(-c3ccco3)oc2C)CC1=O (stereo not given)	.	79µM	.	.	.	.
Cc1cc2n(n1)SC(Nc1cc(Cl)ccc1Cl)N2 (stereo not given)	.	7.9µM	.	?	.	.
O=C1c2ccccc2C(=O)c2c(O)c(O)cc(O)c21	11.2µM	?	22.4µM	?	?	/
CCCCC(=O)NC(c1ccc(Cl)cc1)c1ccc2cccnc2c1O (stereo not given)	.	/	56µM	/	.	/
COc1cc(/C=C2/CC/C(=C/c3ccc(O)c(OC)c3)C2=O)ccc1O	.	?	.[11.4 µM]	.	.	?
CCCC(c1nnnn1CC(=O)OCC)N(Cc1cc2c(C)cc(C)cc2[nH]c1=O)C1CCCC1 (stereo not given)	.	28µM	.	.	.	.
SMILES	HP1b binding inh	G9a block	JMJD2A Tudor	L3MBTL1 inh	GLS inh	BAZ2B inh
Cc1nc(N/N=C/c2ccc(O)cc2O)cc(N2CCOCC2)n1	.	.	79µM	.	.	45µM
O=C(NN1CCOCC1)c1sc2cccc(F)c2c1Cl	.	28µM	.	.	.	.
Fc1ccccc1OCCCN1CCOCC1	?	?	4.5µM	/	.	?
COc1ccc(N2CCN(C(=O)Cc3noc4ccc(C)cc34)CC2)cc1	.	.	.	/	.	?
COc1ccc(CN2CCC(n3nccc3NC(=O)C3CCCC3)CC2)c(OC)c1	.	/	.	/	.	.
Cc1c(C(=O)OC(C)C(=O)N(C)Cc2ccccc2)oc2ccccc12 (stereo not given)	.	/	.	.	.	/
COc1ccccc1CN1CCC2(CC1)CCN(C(=O)c1csnn1)CC2	/	.[12.7 µM]	/	/	/	/
Cc1ccccc1-c1cncnc1NCc1cccs1	/	.[0.501 µM]	/	/	/	/
CSc1ccccc1C(=O)NCc1ccc(S(N)(=O)=O)cc1	.	?	.	/	.	.
Cc1ccc(-n2c3nc(=O)n(C)c(=O)c-3cc3ccccc32)c(C)c1	.	.	.	/	.	/
N#Cc1nc(Nc2cc(F)cc(F)c2)c2ncn(CCO)c2n1	/	/	.	/	/	/
COc1ccc(C(=O)Nc2ccc3nc(SCC(=O)N(C)c4ccccc4)sc3c2)cc1	.	.	.	/	.	.
Cn1c(=O)c2c(nc(Oc3ccccc3Cl)n2Cc2ccc(C#N)cc2)n(C)c1=O	.	.	.	/	.	/
COc1cc(/C=C2\COC/C(=C\c3ccc(O)c(OC)c3)C2=O)ccc1O	?	32µM	?	?	.	?
O=c1c2ccccc2sc2nc(C3CCCCC3)n(Cc3ccco3)c(=O)c12	.	?	.	/	.	?
COc1cccc(OC)c1C(=O)Nc1ccc(-c2nc3ncccc3o2)cc1	.	.	.	/	.	.
COc1ccc2[nH]c(O)c(N=NC(=O)Cc3cccs3)c2c1	.	.	28µM	/	.	35µM
Cn1c(=O)n(C)c2cc([N+](=O)[O-])c(N3CCN(S(C)(=O)=O)CC3)cc21	.	.	.	.	.	50.1µM
Cc1ccc(-c2cc3c(N4CCN(c5cc(C)ccc5C)CC4)nccn3n2)cc1	.	?	.	/	.	?
CCCOC(=O)Nc1nc(-c2ccc(C)cc2)c(C)s1	.	50µM	.	.	.	.
Cc1ccc2c(c1)N(C(=O)N1CCC(C(=O)NCc3ccccc3F)CC1)CC(C)O2 (stereo not given)	.	.	?	/	.	.
NC(=S)NNc1ccc(Cl)c(Cl)c1	.	12.6µM	?	/	.	?
CCOc1ccc(CNC(=O)C2CCCN(c3nn4cc(-c5ccc(OC)cc5)nc4s3)C2)cc1 (stereo not given)	.	.	.	/	.	.
CC(=O)Nc1nonc1-c1nnc(SCc2cccc(Br)c2)n1C	.	.	.	/	.	?
COc1ccc(-c2nc(C#N)c(N3CCCCC3)o2)cc1	56µM	.[2.33 µM]	?	/	.	28µM
Cc1ccc(CNC(=O)CCCc2nnc3n(C)c(=O)c4sccc4n23)cc1	.	.	.	/	.	.

Compound activity (PubChem BioAssay)
